Screening results (PubChem)
Shown are actives, neighbours in structure and some others; about 3.5% of the full set was active somewhere.
Mcl-1 Bim block: human Bim-Mcl-1 interaction inhibition; Q07820; Bead-based flow cytometry, Bim peptide-Mcl-1 binding; inhibition, % at 10 µM; 190,000 compounds, 0.1% hits; in the data active = inhibition above about 40%
Target sequence (Q07820 whole entry, looked up): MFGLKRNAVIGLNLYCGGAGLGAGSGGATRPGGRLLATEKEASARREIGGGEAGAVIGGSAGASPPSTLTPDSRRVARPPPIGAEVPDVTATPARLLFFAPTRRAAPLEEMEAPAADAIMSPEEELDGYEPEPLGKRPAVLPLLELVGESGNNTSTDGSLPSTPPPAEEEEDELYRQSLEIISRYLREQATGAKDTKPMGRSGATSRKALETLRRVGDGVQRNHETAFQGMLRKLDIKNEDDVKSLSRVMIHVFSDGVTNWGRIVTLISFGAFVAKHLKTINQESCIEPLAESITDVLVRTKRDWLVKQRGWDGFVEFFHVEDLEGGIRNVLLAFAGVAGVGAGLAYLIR
eIF4E-4G inh: blocks eIF4E binding to eIF4G; P63073+Q04637; TR-FRET eIF4E-eIF4GI(517-606) binding, 2 h; inhibition, % at 21.7 µM; 220,000 compounds, 0.37% hits; AID 782;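 active = inhibition above about 30%, limit read from the data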
14-3-3 Bad PPI: disrupts binding of bovine 14-3-3 zeta to phospho-Bad peptide; inhibition, % at 21.7 µM; 220,000 compounds, 0.71% hits; TR-FRET 14-3-3zeta/Dy647-pBad peptide displacement, 1 h; AID 781; P63103;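 active = inhibition above about 70%, limit read from the data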
Target sequence (P63103 whole entry, looked up): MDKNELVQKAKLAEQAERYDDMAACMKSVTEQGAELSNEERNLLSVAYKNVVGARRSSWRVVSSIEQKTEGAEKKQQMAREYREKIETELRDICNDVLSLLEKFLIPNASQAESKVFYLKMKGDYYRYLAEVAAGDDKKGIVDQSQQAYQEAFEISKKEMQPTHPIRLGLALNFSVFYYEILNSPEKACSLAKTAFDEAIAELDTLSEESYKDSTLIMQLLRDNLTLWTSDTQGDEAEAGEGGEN
Hck-Nef inh: inhibitors of human Hck kinase activated by Nef; P08631; Recombinant Hck-YEEI plus Nef, Z-Lyte FRET kinase assay; inhibition, % at 20 µM; 220,000 compounds, 0.68% hits; AID 463187;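 active = Hck-Nef kinase inhibition above about 50%, limit read from the data; inactive = inhibition below that limit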
Mcl1 Noxa PPI: Mcl-1/Noxa interaction inhibition; Q07820; TR-FRET Mcl-1/Noxa peptide binding, 2 h; inhibition, % at 21.7 µM; 220,000 compounds, 1.5% hits; AID 1022;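 active = compounds that cut the protein-peptide binding signal by more than 50% relative to plate controls in a single-dose test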;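 also: His-tagged Mcl-1 with rhodamine Noxa BH3 peptide and terbium anti-His antibody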
Mcl1 Bid PPI: disrupts binding of human Mcl-1 to Bid peptide | Q07820 | TR-FRET Mcl-1/Bid-Dy647 peptide binding, 1536-well | inhibition, % at 21.7 µM | 220,000 compounds, 0.97% hits;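 active = compounds that cut the binding signal by more than half at the single screening dose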;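 also: His-tagged Mcl-1 with europium anti-His antibody binding Bid BH3 peptide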
Numbers stand for hits; 0 = inactive; - = no result given; + = active, no number; [ ] = another dose, or the depositor's remark.

SMILES	Mcl-1 Bim block	eIF4E-4G inh	14-3-3 Bad PPI	Hck-Nef inh	Mcl1 Noxa PPI	Mcl1 Bid PPI
O=C(Cn1c2[n+](c3ccc(C(F)(F)F)cc31)CCCCC2)Nc1ccccc1	0	34[fluorescence artefact?]	0	0	0	0
Clc1ccc(SCCn2ccnc2)cc1	0	0	0	0	0	67.5
O=C1NC(=Nc2ccccc2)S/C1=C\c1cccs1	-	0	0	0	0	0
CCOCCCn1c(=N)c(C(=O)NCc2ccc3c(c2)OCO3)cc2c(=O)n3cccc(C)c3nc21	0	0	0	0	0	0
C[C@@H]1O[C@@H](Oc2c(-c3cc(O)c(O)c(O)c3)oc3cc(O)cc(O)c3c2=O)[C@H](O)[C@H](O)[C@H]1O	0	0	0	0	54	0
Cc1ccc(-c2csc(NC(=O)N3CCOCC3)n2)cc1	0	0	0	0	0	0
O=Cc1ccc(O)c(O)c1	0	0	0	0	0	0
O=C(NC1CC1)C1=C[C@@H](C2CC2)C[C@@H](OCc2ccc(CO)cc2)O1	-	34	0	0	0	0
N#C/C=C1/NC(=O)c2ccccc2S1	0	0	0	0	0	64.7
CCNc1nc(NCC)nc(Oc2ccc(C(=O)OC)cc2)n1	-	0	0	0	0	0
Cn1c(-c2ccc3c(c2)OCO3)cnc1NCc1ccc(Cl)cc1	0	0	77	0	0	0
CCNS(=O)(=O)c1ccc(Br)c(OC)c1	0	0	0	0	0	0
c1csc(-c2nc(CN3CCSCC3)cs2)c1	-	0	0	0	0	0
CC(C)(C)CC(=O)O/N=C(\N)c1ccncc1	0	0	0	0	0	82
CN1Cc2cccc3c2C(Cc2ccccc2S3)C1 (stereo not drawn)	0	0	0	0	0	0
COc1cc(/C=N/NC(=O)c2cccc([N+](=O)[O-])c2)cc(OC)c1O	0	0	0	0	67	0
O=c1c(-c2nc3ccccc3s2)cccn1Cc1ccccc1	0	0	0	0	0	0
Cc1ccccc1NC(=O)Cn1c(O)c(N=NC(=O)c2ccccc2O)c2ccccc21	0	0	92.1[fluorescence artefact?]	0	0	66.0
COCC(=O)Nc1ncc(S(=O)(=O)c2ccc([N+](=O)[O-])cc2)s1	0	0	0	0	0	67.7
Cc1ccc(NC(=O)COC(=O)c2cccc(N3C(=O)c4ccccc4C3=O)c2)cc1	-	0	0	0	0	0
Cc1nccn1CC(O)COc1ccccc1 (stereo not drawn)	0	0	0	0	0	0
CCOc1ccc(NC(=O)C(Cc2ccccc2)NC(=O)C2CCCCC2)cc1 (stereo not drawn)	0	0	0	0	0	0
C[C@H](NS(=O)(=O)c1ccccc1)C(=O)OCC(=O)NC(=O)Nc1ccc2c(c1)OCCO2	0	0	0	0	0	0
Brc1cccc(C2CC(c3ccccc3)n3nnnc3N2)c1 (stereo not drawn)	0	33.8	0	0	0	0
O=c1[nH]c(S)c(/C=C2\C=Nc3ccccc32)s1	-	0	0	0	62	0
SMILES	Mcl-1 Bim block	eIF4E-4G inh	14-3-3 Bad PPI	Hck-Nef inh	Mcl1 Noxa PPI	Mcl1 Bid PPI
C=CCNC(=O)c1cc(Cl)cc(Cl)c1	0	0	0	0	0	0
CCOC(=O)C(/C(C)=N/NC(=O)C1CC1c1ccccc1)C(C)C (stereo not drawn)	0	0	0	0	0	0
COc1ccc(C(NC(=O)N2CC(C)OC(C)C2)C(Cl)(Cl)Cl)cc1F (stereo not drawn)	0	0	0	0	0	0
NC(=O)COC(=O)c1c2c(nc3ccccc13)CCC2	0	0	0	0	57	0
COc1ccc(C(=O)N/C(=C\c2ccccc2)C(=O)NC(CCSC)C(=O)O)cc1 (stereo not drawn)	0	0	0	0	0	0
O=C(Cc1csc(Nc2nc(=S)[nH]c3ccccc23)n1)NCc1ccc(Cl)cc1	0	0	0	0	0	56
CCOCCCNCc1cc(Cl)cc(Cl)c1OCC	0	0	0	0	0	0
COc1cc(OC)cc(C(=O)N2CCC(N3CCN(c4ccccc4OC)CC3)CC2)c1	0	0	0	0	0	57
O=C(N/N=C/c1cccc(F)c1)c1cc(-c2ccco2)nc2ccccc12	0	0	0	0	91	0
N=C1/C(=C\c2ccc(-c3ccc(C(=O)O)cc3)o2)C(=O)N=C2SC=C(c3ccccc3)N12	-	65	80	103	117	96
CCCC(C)NC(=O)c1c2c(nc3ccccc13)CCC2 (stereo not drawn)	0	0	0	0	0	0
C/C=C/c1ccc(OCCCNC(C)CC)c(OC)c1 (stereo not drawn)	0	0	0	0	0	59
CCOC(=O)C(C(C)=O)c1c(Br)c(O)c(O)c2c(C(=O)c3ccc(C)cc3)coc12 (stereo not drawn)	0	0	0	0	68	0
O=C(NCc1ccc(F)cc1)c1c2c(nc3ccccc13)CCC2	0	36	0	0	77	0
COc1ccc(Cl)cc1-n1c(C)cc(C=O)c1C	44	0	0	0	0	0
CCC(c1nnnn1Cc1ccco1)N1CCN(C(=O)c2ccco2)CC1 (stereo not drawn)	0	0	0	0	0	0
Oc1[nH]c(=S)sc1/C=C1\C(c2ccccc2)=Nc2ccccc21	0	0	0	0	81	0
NC(=O)CSc1cn(Cc2ccc(F)cc2)c2ccccc12	0	0	0	0	0	0
COc1ccc(N=C2S/C(=C\c3ccco3)C(=O)N2CC(C)C)cc1	0	0	0	0	0	0
CCNc1nc2nc3ccc(C)cn3c(=O)c2cc1C(=O)NCC1CCCO1 (stereo not drawn)	0	0	0	+	0	0
O=C(NCCN1CCOCC1)c1ccc2c(c1)N(Cc1ccccc1F)C(=O)c1ccccc1S2	0	0	0	0	0	0
CN(C)CCCNC(=S)NCCNc1nc2cc3c(cc2cc1C#N)OCO3	0	0	0	51	0	0
CCn1c(-c2csc3c2CCC(C)C3)n[nH]c1=S (stereo not drawn)	0	0	0	0	0	0
CCN1CCc2c(sc(NC(=S)NC(=O)c3ccccc3)c2C#N)C1	0	0	79.0	0	0	0
O=C(O)/C=C/c1ccc(O)c(O)c1	0	0	0	0	60	0
SMILES	Mcl-1 Bim block	eIF4E-4G inh	14-3-3 Bad PPI	Hck-Nef inh	Mcl1 Noxa PPI	Mcl1 Bid PPI
Cc1ccc(-c2ccc(/C=N/N=C3/NC(=O)C(CC(=O)O)S3)o2)c([N+](=O)[O-])c1 (stereo not drawn)	0	0	0	0	0	0
COc1ccc(/C=N/Nc2nonc2N)cc1	0	0	0	0	61	0
O=C(O)c1[nH]c2ccc([N+](=O)[O-])cc2c1-c1ccccc1	-	0	0	0	0	0
Cc1ccc(NC(=S)NC(=O)c2sc3ccccc3c2Cl)c(C(=O)O)c1	0	0	0	0	0	0
CCOC(=O)CSc1nc2sc(C)c(C)c2c(=O)n1N	0	0	0	0	0	0
O=C(N/N=C/c1ccc2c(c1)OCO2)c1cc(-c2ccc(F)cc2)nc2ccccc12	0	0	0	0	0	0
C/C=C/c1ccc(OCCn2cncn2)c(OC)c1	0	0	84	0	0	0
